# MEKK3 PB1 HTS – modulators (inhibitors or enhancers) of MEK5 binding to human MEKK3 PB1 domain. AID 1529. Q99759. binding response (% of control), % at 10 µM. bead-based flow cytometry, Alexa488-MEK5 binding to MEKK3; actives lie on both sides; 0 = blocked by unlabeled MEK5, 100 = vehicle. hit rate 1.4% among 290,000;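 active = binding response more than 3 SD above or below the average of its plate-row segment, actives on both sides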;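 note: Alexa488 bead fluorescence after subtracting the streptavidin-only scavenger bead signal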
# MEKK2 mut-MEK5 – signal of MEK5 binding to mutant human MEKK2 PB1 domain | AID 1530 | hit rate 0.35% among 290,000 | bead flow cytometry, Alexa488-MEK5 binding to MEKK2 mutant | percent response, % at 10 µM; in the data active = percent response above about 24%, passing the limit was not always enough
# MEKK2 WT-MEK5 – raises or lowers MEK5 binding to wildtype human MEKK2 PB1 domain; bead flow cytometry, Alexa488-MEK5 binding to MEKK2 WT; actives lie on both sides; binding response (% of control), % at 10 µM; hit rate 1.1% among 290,000; Q9Y2U5; AID 1531; in the data active = binding response below about 67% or above about 130%
# VLA-4 inh – inhibition in a human VLA-4 binding assay. P13612. VLA-4 expressing cells, ligand binding flow cytometry. AID 2557. inhibition, % (about 7 µM as worked out from the volumes in the protocol). hit rate 0.2% among 330,000; in the data active = inhibition above about 50%
# Target sequence (P13612 whole entry, looked up): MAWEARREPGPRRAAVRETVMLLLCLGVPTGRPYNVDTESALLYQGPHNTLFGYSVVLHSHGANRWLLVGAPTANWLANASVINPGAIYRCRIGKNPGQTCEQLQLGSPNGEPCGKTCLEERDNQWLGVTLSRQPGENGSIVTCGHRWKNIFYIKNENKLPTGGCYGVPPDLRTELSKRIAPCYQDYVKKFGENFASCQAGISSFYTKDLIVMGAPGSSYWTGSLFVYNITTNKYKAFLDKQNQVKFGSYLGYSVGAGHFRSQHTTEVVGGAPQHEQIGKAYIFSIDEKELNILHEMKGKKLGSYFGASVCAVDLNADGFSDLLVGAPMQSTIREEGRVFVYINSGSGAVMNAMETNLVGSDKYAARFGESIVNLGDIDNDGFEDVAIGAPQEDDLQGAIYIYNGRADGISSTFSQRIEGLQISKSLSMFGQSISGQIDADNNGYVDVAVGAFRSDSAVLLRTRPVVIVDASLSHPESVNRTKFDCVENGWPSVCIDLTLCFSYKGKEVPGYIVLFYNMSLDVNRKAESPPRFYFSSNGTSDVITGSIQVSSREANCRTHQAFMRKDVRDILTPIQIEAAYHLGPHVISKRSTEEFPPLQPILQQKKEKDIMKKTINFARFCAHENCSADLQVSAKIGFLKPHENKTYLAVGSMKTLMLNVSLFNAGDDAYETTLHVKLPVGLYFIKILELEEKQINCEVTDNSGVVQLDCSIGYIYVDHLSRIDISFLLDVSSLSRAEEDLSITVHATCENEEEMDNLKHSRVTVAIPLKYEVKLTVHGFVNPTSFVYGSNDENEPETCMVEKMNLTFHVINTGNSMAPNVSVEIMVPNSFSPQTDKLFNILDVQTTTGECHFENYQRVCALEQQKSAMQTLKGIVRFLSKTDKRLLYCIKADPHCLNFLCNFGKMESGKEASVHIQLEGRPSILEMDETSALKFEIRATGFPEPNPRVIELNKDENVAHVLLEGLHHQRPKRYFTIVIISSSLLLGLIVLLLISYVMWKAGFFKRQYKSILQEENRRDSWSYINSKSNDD
# MEKK2wt confirm – raises or lowers MEK5 binding to wildtype human MEKK2, retest. shares compounds with MEKK3 PB1 HTS. bead flow cytometry, Alexa488-MEK5 binding to MEKK2 WT; actives lie on both sides. binding response (% of control), % at 10 µM. hit rate 2.4% among 5,900; in the data active = binding response below about 16% or above about 210%; inactive = in between
# MEKK2mut-MEK5 – signal of MEK5 binding to mutant human MEKK2, retest. percent response, % at 10 µM. hit rate 2% among 5,900. shares compounds with MEKK3 PB1 HTS. bead flow cytometry, Alexa488-MEK5 binding to MEKK2 mutant; in the data active = percent response mostly above about 71%, no sharp cut-off; inactive = mostly below about 38%;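 note: higher means compound restores mutant binding toward wildtype level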
# MEKK3 confirm – confirmation of inhibitors of MEK5 binding to human MEKK3; shares compounds with MEKK3 PB1 HTS; bead flow cytometry, Alexa488-MEK5 binding to MEKK3; active compounds read low; binding response (% of control), % at 10 µM; hit rate 1.8% among 5,900;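 active = binding response below 72% of control, or above a set upper limit, though filed actives all read lower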;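 note: lower values mean stronger disruption of MEK5 binding to MEKK3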
# A number is an active result; i = inactive; nt = no result shown; ! = not active in a repeat; [ ] = remark or other dose. An excerpt weighted towards active compounds, which were near 2.2% of everything screened.
SMILES,MEKK3 PB1 HTS,MEKK2 mut-MEK5,MEKK2 WT-MEK5,VLA-4 inh,MEKK2wt confirm,MEKK2mut-MEK5,MEKK3 confirm
CCOC(=O)c1c(-c2ccc(OC)cc2)csc1/N=C/N(C)C,136,i,i,i,i,i,i
COc1ccc2c3c([nH]c2c1)C(C)N(C(C)=O)CC3 (centres undefined),i,i,i,i,nt,nt,nt
CCn1c(N2CCN(C(=O)C34CC5CC(CC(C5)C3)C4)CC2)nc2ccccc21,0.0[inhibitor],i,0.0[inhibitor],i,i,i,i
CC(=O)Nc1ccc(OC(=O)c2c(-c3ccccc3Cl)noc2C)cc1,144,i,i,i,i,i,i
Cc1ccc(C(=O)NCc2ccncc2)cc1S(=O)(=O)N1CCCCC1,i,i,i,i,nt,nt,nt
COc1ccc(C2c3ccc4ccccc4c3Oc3ncn(CCN(C)C)c(=N)c32)cc1 (centres undefined),i,29,157,i,i,i,i
CN(C)CCCNC(=O)/C(=C\c1ccc(-c2ccc(Br)cc2)o1)NC(=O)c1ccccc1,i,i,i,i,nt,nt,nt
Cc1ccc(OCC(O)CNC2CCCC2)c(C)c1 (centres undefined),i,i,i,i,nt,nt,nt
COC(=O)CCCC1=CC2=CC(=O)C(C)(OC(=O)c3cccs3)C(=O)C2=CN1C1CC1 (centres undefined),i,i,142.0,i,i,i,i
O=C(N[C@@H](Cc1ccccc1)C(=O)N1CCN(S(=O)(=O)c2ccccc2F)CC1)c1ccco1,nt,nt,nt,i,nt,nt,nt
CCn1c2ccccc2c2cc(CNCc3ccc(OC)cc3OC)ccc21,i,i,170,i,i,i,i
COc1cc(CN(CCN(C)C)Cc2ccccc2)ccc1OCc1ccccc1,i,i,138,i,i,i,i
Cc1ccccc1C(=O)N1CCC(C(=O)Nc2ccc(F)cc2)CC1,i,i,i,i,nt,nt,nt
CCOC(=O)C1=C(C)Nc2ccccc2N=C1NC(=O)c1cccc(S(=O)(=O)N(C)C)c1,3.0[inhibitor],i,3.0[inhibitor],i,i,i,i
Cn1c(-c2ccc(C(C)(C)C)cc2)n[nH]c1=S,81[inhibitor],i,i,i,i,i,i
CC(C)NCC(O)COC1CCC(C(C)(C)C)CC1 (centres undefined),i,i,i,i,nt,nt,nt
O=C(Cn1c2c(c(=O)n3ncnc13)CCC2)N/N=C/c1ccc(Cl)cc1,48[inhibitor],i,i,i,i,i,i
COc1ccc(/C=C/c2cc(C(F)(F)F)on2)cc1,50[inhibitor],i,i,i,i,i,i
COc1cc2c(cc1OC)CN(C(=O)c1sc(-c3cnccn3)nc1C)CC2,i,i,i,i,nt,nt,nt
CS(=O)(=O)c1cccc(S(=O)(=O)N2CCCCCC2)c1,i,i,i,i,nt,nt,nt
O=C(Oc1c(CN2CCOCC2)cc(Cl)c2cccnc12)c1ccccc1Br,i,i,i,i,nt,nt,nt
COc1ccccc1C1CC(=O)Nc2cc(C)c(C)cc21 (centres undefined),i,i,i,i,nt,nt,nt
Cc1cc(C)c2oc(C(=O)Nc3nnc(C(C)C)s3)cc(=O)c2c1,212,i,i,i,i,i,i
CCC[C@@H](CN[C@@H](CNC)[C@H](C)CC)NCC1CCC(C(C)(C)C)CC1 (some centres undefined),i,i,148,i,i,i,i
COc1ccc(-c2nnc(SCc3c(C)noc3C)o2)cc1,i,i,i,i,nt,nt,nt
SMILES,MEKK3 PB1 HTS,MEKK2 mut-MEK5,MEKK2 WT-MEK5,VLA-4 inh,MEKK2wt confirm,MEKK2mut-MEK5,MEKK3 confirm
Cc1cc(C)c([N+](=O)[O-])cc1-c1ccc(/C=N/c2c(-c3ccco3)nc3ccccn23)o1,i,i,-3.0[inhibitor],i,i,i,i
O=C(CSc1nnc(-c2ccco2)o1)N1CCN(c2ccccc2)CC1,136,i,i,i,i,i,i
O=C(C1CCCCN1S(=O)(=O)c1ccccc1[N+](=O)[O-])N1CCCC1 (centres undefined),i,i,i,i,nt,nt,nt
Cc1noc(C)c1COc1ccc(C(=O)OCC(=O)Nc2ccc(S(N)(=O)=O)cc2)cc1,nt,nt,nt,i,nt,nt,nt
C/C(=N/NC(=O)c1cc(O)c(O)c(O)c1)c1ccc([N+](=O)[O-])cc1,i,i,i,nt,nt,nt,nt
CN(C)CCCn1cnc2c(c1=N)C(c1ccccc1)c1ccc3ccccc3c1O2 (centres undefined),i,26,170,i,i,i,i
O=C(COc1ccccc1)N1CCN(c2ccc([N+](=O)[O-])c(N3CCCCC3)c2)CC1,i,i,i,i,nt,nt,nt
CCOc1ccccc1C1CC(=O)Nc2cc3c(cc21)OCCO3 (centres undefined),i,i,i,i,nt,nt,nt
NC(=O)CN1CCCN(S(=O)(=O)c2ccc(Br)cc2)CC1,2.0[inhibitor],i,3.0[inhibitor],i,i,i,i
CC(=O)OC(C(=O)NC1CCCCC1)c1ccc(Cl)c(Cl)c1 (centres undefined),i,i,i,i,nt,nt,nt
COc1ccc(-c2nnn(CC(=O)NC3CCCc4ccccc43)n2)cc1OC (centres undefined),122,i,i,i,i,i,i
N#C/C(=C/c1cn(CC(=O)O)c2ccccc12)C(=O)Nc1ccccc1,i,i,41[inhibitor],i,i,i,i
CCCCNC(=S)N(CCN(CC)CC)Cc1cc2cc3c(cc2[nH]c1=O)OCO3,i,24.0,i,i,i,i,i
CCN1CCN(Cc2ccc(NC(=O)c3ccc(C)c(NC(=O)C[C@@H]4NC(=O)[C@H](Cc5ccccc5)NC4=O)c3)cc2C(F)(F)F)CC1,i,i,i,i,nt,nt,nt
N#C/C(=C\c1cn(Cc2ccc(F)cc2)c2ccccc12)C(=O)NCc1ccco1,129,i,i,i,i,i,i
Cc1ccc2oc(C(=O)NC3CCS(=O)(=O)C3)cc(=O)c2c1 (centres undefined),i,i,i,i,nt,nt,nt
COc1ccc(CCNC(=O)c2c(-c3ccccc3Cl)noc2C)cc1,i,i,i,i,nt,nt,nt
CCC1Oc2ccc(C)cc2N(CC(=O)NCCN2CCCCCC2)C1=O (centres undefined),i,i,137.0,i,i,i,i
CC(=O)N1CCN2C(=O)C1CCCC(=O)c1cc(C)ccc12 (centres undefined),48[inhibitor],i,i,i,i,i,i
COc1cc(C#N)c(NC(=O)CN2CCN(CCO)CC2)cc1OC,47[inhibitor],i,i,i,i,i,i
CCOC(=O)CN1C(=O)C(C)(C)Oc2ccc(C(=O)Nc3ccccc3)cc21,72[inhibitor],i,i,i,i,i,i
Cn1nnc2cc(C(=O)N3CCN(c4ccccn4)CC3)ccc21,i,i,i,i,nt,nt,nt
